Source: PubChem BioAssay (EPA / NIEHS)
Records with an inconclusive call do not appear. The source made the active and inactive calls. How the source made its calls: active means hit-call score of the fitted dose curve at least 0.9, where 1 is the maximum; inconclusive means response in the unintended direction; inactive means score below 0.9.

read-out: xenobiotic metabolism (CYP1A2), CYP1A2 (gene 1544); test: CLD_CYP1A2_6hr: CellzDirect (CLD) Gene Expression Assay for xenobiotic metabolism (CYP1A2) at 6 hours (AID 2283663);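 on AC50: potency is for induction meaning a rise in mRNA above DMSO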
Protocol: CLD_6hr is a cell-based, multiplexed-readout assay that uses hepatocyte, a human liver primary cell, with measurements taken at 6 hours after chemical dosing in a 96-well plate.CLD_CYP1A2_6hr is one of 16 assay component(s) measured or calculated from the CLD_6hr assay. It is designed to make measurements of mRNA induction, a form of inducible reporter, as detected with chemiluminescence signals by Quantitative Nuclease Protection Assay (qNPA) technology.Data from the assay component CLD_CYP1A2_6hr was analyzed at the endpoint, CLD_CYP1A2_6hr, in the positive analysis fitting direction relative to DMSO as the negative control and baseline of activity. Using a type of inducible reporter, gain-of-signal activity can be used to understand changes in the reporter gene as they relate to the gene CYP1A2. Furthermore, this assay endpoint can be referred to as a primary readout. To generalize the intended target to other relatable targets, this assay endpoint is annotated to the cyp intended target family, where subfamily is xenobiotic metabolism.
Human hepatocyte cultures were treated daily for two consecutive days with fresh dosing solutions containing appropriate concentrations of the 320 ToxCast chemicals (chemical identities were blinded to CellzDirect and other ToxCast collaborators), vehicle control (0.2% DMSO), and positive control inducers as summarized in Table 1. Due to the large number of treatment groups and chemicals examined, the ToxCast chemicals were divided into two groups (spanning two independent cultures of hepatocytes from separate donor preparations (Hu778: ToxCast plates 1 and 2; Hu776: ToxCast plates 3 and 4). Each preparation of human hepatocyte cultures was treated with respective vehicle control, medium only control, set of six positive controls/reference chemicals for the five hepatic receptor pathways, and a subset of eight of the ToxCast chemicals (indoxacarb, pyrithiobac-sodium, norflurazon, cyhalofop-butyl, methomyl, thiram, acetochlor, and propiconazole). These replicate data, coupled with internal replicates designed within the blinded ToxCast chemical library, provided additional data to evaluate interindividual differences between hepatocyte preparations and their potential impact on chemical profiles.Cell morphology and integrity were evaluated using phase-contrast microscopy as an indicator of hepatocyte cell health (Tyson & Green, 1987). Cultures for each treatment group (i.e., media, vehicle [0.2% DMSO], positive control inducers [multiple concentrations], and the ToxCast chemicals [multiple concentrations]) were observed and cell morphology was assessed relative to vehicle control cultures at each harvest time point (0, 6, 24, or 48 h). […] Images were evaluated at the conclusion of the study to assess changes in cell integrity and account for the effects of chemical exposure on uncharacteristic changes in concentration-dependent gene expression profiles. The results from these determinations of apparent cytotoxicity were annotated (yes/no) alongside the corresponding qNPA data for reference.At the conclusion of each treatment period, hepatocyte cultures (96-well) were washed with 1 volume of HBSS, lysed by addition of 25 ul ArrayPlate lysis buffer (HTG, Tucson, AZ), and 70 ul/well of Denaturation Oil, denatured by incubation at 95C for 10 min, and frozen at approximately -70C until analysis by nuclease protection assay (qNPA) (Roberts et al., 2007). For qNPA analysis, cell lysates were thawed at 50C for approximately 30 min, qNPA probes were added, and samples were incubated at 95C for 10 min to begin the detection process by denaturing the target RNA, dissociating the duplexes and secondary structure hybridization. At the conclusion of the hybridization period, S1 nuclease reagent was added to each sample to digest all nonprotected nucleotides at 50C for 60-90 min. […]

SMILES | outcome | AC50
OCCOc1ccccc1 | inactive | 
CC1(C)C(C=C(Cl)Cl)C1C(=O)OC(C#N)c1ccc(F)c(Oc2ccccc2)c1 (stereo not given) | inactive | 
Clc1ccccc1-c1nnc(-c2ccccc2Cl)nn1 | inactive | 
Cc1[nH]c(=O)n(C(C)(C)C)c(=O)c1Cl | inactive | 
N#CN | inactive | 
CNC(=O)/C=C(\C)OP(=O)(OC)OC | inactive | 
O=C(NC(=O)c1c(F)cccc1F)Nc1ccc(OC(F)(F)C(F)OC(F)(F)F)c(Cl)c1 (stereo not given) | inactive | 
O=S(=O)(O)C(F)(F)C(F)(F)C(F)(F)C(F)(F)C(F)(F)C(F)(F)C(F)(F)C(F)(F)F | inactive | 
COC(=O)c1ccccc1S(=O)(=O)NC(=O)Nc1nc(C)nc(OC)n1 | inactive | 
CCN(CC)C(=O)SCc1ccc(Cl)cc1 | inactive | 
CCC(C)Nc1c([N+](=O)[O-])cc(C(C)(C)C)cc1[N+](=O)[O-] (stereo not given) |  | 5.44 µM (active)
CNC(=O)CSP(=S)(OC)OC |  | 0.327 µM (active)
O=C(O)COc1ccc(Cl)cc1Cl |  | 1.89 µM (active)
CN1CSC(=S)N(C)C1 | inactive | 
COP(=S)(OC)Oc1ccc([N+](=O)[O-])cc1 |  | 3.16 µM (active)
CC(C)(C)C(O)/C(=C\c1ccc(Cl)cc1Cl)n1cncn1 (stereo not given) | inactive | 
CCOCN(C(=O)CCl)c1c(C)cccc1CC | inactive | 
O=[N+]([O-])/N=C1\NCCN1Cc1ccc(Cl)nc1 | inactive | 
C[C@H]1[C@H](c2ccc(Cl)cc2)SC(=O)N1C(=O)NC1CCCCC1 | inactive | 
CCOc1nc(NC)nc(NC(=O)NS(=O)(=O)c2ccccc2C(=O)OC)n1 | inactive | 

SMILES | outcome | AC50
O=C(O)CCCOc1ccc(Cl)cc1Cl | inactive | 
CCC(C)(NC(=O)c1cc(Cl)c(C)c(Cl)c1)C(=O)CCl (stereo not given) | inactive | 
COc1cc(OC)nc(NC(=O)NS(=O)(=O)c2cc(NC=O)ccc2C(=O)N(C)C)n1 | inactive | 
COc1nn(CSP(=S)(OC)OC)c(=O)s1 |  | 2.89 µM (active)
O=C(Nc1ccccc1)Nc1cnns1 |  | 3.08 µM (active)
[2H]C1([2H])[n+]2ccccc2-c2cccc[n+]2C1([2H])[2H] | inactive | 
CNC(=O)Oc1ccccc1OC(C)C | inactive | 
CC(C)(C)C(O)C(Oc1ccc(Cl)cc1)n1cncn1 (stereo not given) | inactive | 
CCS(=O)(=O)c1cccnc1S(=O)(=O)NC(=O)Nc1nc(OC)cc(OC)n1 | inactive | 
CNC(=O)Oc1cccc(N=CN(C)C)c1 | inactive | 
CCCN(CCC)c1c([N+](=O)[O-])cc(C(F)(F)F)cc1[N+](=O)[O-] | inactive | 
N#Cc1c(Cl)c(Cl)c(Cl)c(C#N)c1Cl |  | 31.7 µM (active)
CC(C)OC(=O)Nc1cccc(Cl)c1 |  | 3.11 µM (active)
CC(C)N(C(=O)COc1nnc(C(F)(F)F)s1)c1ccc(F)cc1 | inactive | 
CCc1ccc(C(=O)NN(C(=O)c2cc(C)cc(C)c2)C(C)(C)C)cc1 |  | 33.7 µM (active)
COC(=O)c1ccccc1S(=O)(=O)NC(=O)N(C)c1nc(C)nc(OC)n1 |  | 20 µM (active)
CCCN(CCOc1c(Cl)cc(Cl)cc1Cl)C(=O)n1ccnc1 |  | 0.0805 µM (active)
COP(=O)(OC)OC=C(Cl)Cl | inactive | 
COC(=O)c1ccccc1CS(=O)(=O)NC(=O)Nc1nc(OC)cc(OC)n1 | inactive | 
COP(=S)(OC)Oc1ccc(SC)c(C)c1 |  | 5.14 µM (active)
